A number with no mark means an inactive call. Activity calls are given as the source filed them. Calls follow the shape of the dose curve; as a rule, active = well fitted activation curve with a large enough effect in the repeat runs; inconclusive = weak or mixed curves; inactive = flat fitted curve, though single readings scatter.
% is scaled to controls: 0 for no effect and ±100 for the full control effect; potency is read from the fitted curve at half-maximal effect.

A short description of the assay: A CellTox Green Cytotoxicity Assay to monitor cytotoxicity in HepG2 cells - 0 hour (AID 1224882). Also: nearly all actives have a fitted effect of over 35% in size. The following applies: CellTox Green fluorescence; series mostly up to 76.8 µM; cytotoxicity: at the top concentration. From the text:
National Center for Advancing Translational Sciences [NCATS]
NIH Chemical Genomics Center [NCGC]
U.S. Environmental Protection Agency [EPA]
National Institutes of Environmental Health Sciences [NIEHS]
National Toxicology Program [NTP]
Cell-based models are critical for drug discovery. Determining the natural cytotoxic effects resulting from test compounds is an essential research activity. A CellTox Green Cytotoxicity Assay to monitor cytotoxicity in real time of continues cell culture during 40 hours of the compound treatment was used to screen Tox21 10K library compounds in HepG2 cells. CellTox Green Cytotoxicity Assay is a nonlytic, homogeneous, biofluorescent method to measure cytotoxicity in cell culture after experimental manipulation. The assay system uses a proprietary asymmetric cyanine dye that is excluded from viable cells but preferentially stains the dead cell's DNA. […] Viable cells produce no appreciable increases in fluorescence. Therefore, the fluorescence signal produced by the binding interaction with dead cell DNA is proportional to cytotoxicity.
The mixture of HepG2 cell suspension and reagents were dispensed at 600cells/6 ul/well in 1536-well tissue culture treated black solid bottom plates using a Multidrop dispenser. After the assay plates were incubated at a 37 C/5% CO2 incubator for 5 hours, 23 nL of compounds dissolved in DMSO, positive and negative controls was transferred to the assay plate by a pintool work station. The plates were incubated at 37 C for 40 hours. The fluorescence intensity were measured at 0h, 8h, 16h, 24h, 32h and 40h time points using ViewLux plate reader during compound treatment.
For the compound `CC(C)(C)C(=O)Oc1ccc(S(=O)(=O)Nc2ccccc2C(=O)NCC(=O)O)cc1`, the “cytotoxicity” value was 6.34% [at 35.3 µM].

For the compound `CCOC(=O)C(=O)CCCCCCl`, the “cytotoxicity” value was 0.978% [at 35.3 µM].

As to `CCCOC(=O)CC`, the “cytotoxicity” value is -2.95%.

Regarding `O=C(O)Cc1csc(-c2ccc(Cl)cc2)n1`, the “cytotoxicity” value is 19.3% [at 35.3 µM].

On to `COc1c(N2CCNC(C)C2)c(F)cc2c(=O)c(C(=O)O)cn(C3CC3)c12` (stereo not given), for which the “cytotoxicity” value is -2.95% [at 35.3 µM].

`CC1=CC(=O)[C@H]2C[C@@H]1C2(C)C`: the “cytotoxicity” value was 4.11%.

On to `CC(C)CCCO`, for which the “cytotoxicity” value is -4.79%.

For `CCOC(=O)OC(C)OC1=C(C(=O)Nc2ccccn2)N(C)S(=O)(=O)c2ccccc21` (stereo not given), the “cytotoxicity” value is -10.8% [at 35.3 µM].

For `O=CN(CCO)CCO`, the “cytotoxicity” value was -0.536%.

Turning to `Cc1onc(-c2c(Cl)cccc2Cl)c1C(=O)Cl`, the “cytotoxicity” value is -6.52% [at 35.3 µM].

For `CC(COc1ccccc1)NN` (stereo not given), the “cytotoxicity” value is 0.368% [at 35.3 µM].

Turning to `CCN1C=CN(C)C1C` (stereo not given), the “cytotoxicity” value was -8.93%.

With `CC(=O)c1ccccc1[N+](=O)[O-]`, the “cytotoxicity” value is 0.554%.

Consider `CCCCCCC1CCC(=O)O1` (stereo not given), for which the “cytotoxicity” value was -4.2%.

`C=CC(C)(CCC=C(C)C)OC(=O)CC` (stereo not given): the “cytotoxicity” value was 5.27%.

With `COc1cc(C(=O)NCc2ccc(OCCN(C)C)cc2)cc(OC)c1OC`, the “cytotoxicity” value is -8.5% [at 35.3 µM].

As for `CC(C)[C@H]1CC[C@@H](C)CC1=O`, the “cytotoxicity” value is -0.593%.

As for `CCCn1cc[n+](C)c1C`, the “cytotoxicity” value was -3.54%.

Regarding `CC1OC1C1CCC2(C)OC2C1` (stereo not given), the “cytotoxicity” value was 4.47%.

For the compound `Nc1ccn([C@@H]2O[C@H](CO)[C@@H](O)[C@@H]2O)c(=O)n1`, the “cytotoxicity” value was -5.15%.

As to `COCCOCC(OC)OC`, the “cytotoxicity” value is 12.5% [at 35.3 µM].

For the compound `NC(=O)N1c2ccccc2CC(=O)c2ccccc21`, the “cytotoxicity” value is -0.0296% [at 35.3 µM].

Take `CCC(C)(CN(C)C)OC(=O)c1ccccc1` (stereo not given): the “cytotoxicity” value was -1.47% [at 35.3 µM].

For the compound `C[C@H]1C[C@H]2[C@@H]3CCC4=CC(=O)C=C[C@]4(C)[C@H]3C(=O)C[C@]2(C)[C@@]1(O)C(=O)CO`, the “cytotoxicity” value is -0.356% [at 35.3 µM].

Turning to `O=C(O)c1cc(C(=O)O)cc(C(=O)O)c1`, the “cytotoxicity” value was -5.19%.

Turning to `Nc1ccccn1`, the “cytotoxicity” value is 1.02%.

Regarding `CC(N)C12CC3CC(CC(C3)C1)C2` (stereo not given), the “cytotoxicity” value was 7.68% [at 35.3 µM].

On to `CN1CCN(c2cc3c(nn2)Oc2ccccc2N3C)CC1`, for which the cytotoxicity is 0.041% [at 15.8 µM].

`CCCCOCCOC(=O)COc1cc(Cl)c(Cl)cc1Cl`: the “cytotoxicity” value is -1.61%.

As for `Cc1ccccc1N=C(N)N=C(N)N`, the “cytotoxicity” value is -0.725%.

Regarding `Cc1ccc(C(=O)Nc2ccc(S(=O)(=O)O)c3cc(S(=O)(=O)O)cc(S(=O)(=O)O)c23)cc1NC(=O)c1cccc(NC(=O)Nc2cccc(C(=O)Nc3cc(C(=O)Nc4ccc(S(=O)(=O)O)c5cc(S(=O)(=O)O)cc(S(=O)(=O)O)c45)ccc3C)c2)c1`, the Potency was 23.9 µM (active).

Turning to `NC(=O)Cc1cccc2ccccc12`, the “cytotoxicity” value is -0.161%.

For `CC(C)(N)C#N`, the “cytotoxicity” value was 8.66%.

On to `C=CCCC(=O)O`, for which the “cytotoxicity” value was 2.1%.

As to `CCCCCCCCCCCCCCCCCCO`, the “cytotoxicity” value was -0.209% [at 35.3 µM].

With `c1coc(CNc2ncnc3nc[nH]c23)c1`, the “cytotoxicity” value is 0.243%.

As for `O=S(=O)(O)c1cccc(S(=O)(=O)O)c1`, the “cytotoxicity” value was 0.51%.

As to `O=C(CO)[C@@H](O)[C@H](O)[C@H](O)CO`, the “cytotoxicity” value was -8.72%.

As to `CC(=O)N[C@H]1[C@H]([C@H](O)[C@H](O)CO)OC(C(=O)O)=C[C@@H]1N=C(N)N`, the “cytotoxicity” value was -3.18% [at 35.3 µM].

In the case of `CC(C)(C)OC(=O)c1cccc(N)c1`, the “cytotoxicity” value was 6.42%.

The values are drawn from PubChem BioAssay (Tox21).
